Measured values published in PubChem BioAssay (Tox21).
Results filed as inconclusive are left out. The source made the active and inactive calls. Unless noted, the call rests on the fitted dose curve; in most records, active means well fitted curve in the direction sought with a large enough effect in the repeat runs; inconclusive means weak or mixed curves; inactive means no such curve, though single readings can be large; an effect the other way counts as inactive or inconclusive.

What was measured:
[1] = qHTS assay to identify small molecule agonists of the vitamin D receptor (VDR) signaling pathway - cell viability counter screen (AID 743224); further: on the % scale 0 is the no-effect control and ±100 the full control effect; nearly all actives have a fitted effect of over 50% in size
Procedure, shortened: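 Counter screen for cytotoxicity: VDR-bla cells at 2,000 cells/well, 16 h compound exposure, then CellTiter-Glo luminescence after the beta-lactamase measurement.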

[2] = qHTS assay to identify small molecule antagonists of the vitamin D receptor (VDR) signaling pathway - cell viability counter screen (AID 743225); further: on the % scale 0 is the no-effect control and ±100 the full control effect; nearly all actives have a fitted effect of over 50% in size
Procedure, shortened: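 Cytotoxicity counter screen read by CellTiter-Glo luminescence (30 min, room temperature) in the same wells as the VDR-bla antagonist readout. HEK 293T VDR-UAS-bla cells had 16 h at 37C with compound and 3 nM (final) 1-alpha,25-dihydroxyvitamin D3, then 2 h with FRET substrate.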

[3] = qHTS assay to identify small molecule agonists of the NFkB signaling pathway (AID 1159509; active means well fitted curve in the direction sought with a large enough effect in the signal ratio in the repeat runs, not every such curve was filed as active; the % refers to the signal ratio; further: on the % scale 0 is the no-effect control and ±100 the full control effect)
Procedure, shortened: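 Readout: FRET fluorescence, 405 nm excitation, 460/530 nm emission; beta-lactamase expression disrupts FRET. Cells: ME-180 stably carrying NF-kB-driven bla reporter. Compound exposure 5 hr, 37 C, 5% CO2.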

[4] = qHTS assay to identify small molecule agonists of the NFkB signaling pathway - cell viability counter screen (AID 1159515; calls by dose curve; further: on the % scale 0 is the no-effect control and ±100 the full control effect; nearly all actives have a fitted effect of over 55% in size)
Procedure, shortened: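 Counter screen run alongside the NFkB-bla agonist assay: ME-180 reporter cells exposed to compounds for 5 hr, then lysed with CellTiter-Glo in the same wells. Luminescence, read after 30 min, reflects viable cells.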

[5] = qHTS assay to identify small molecule agonists of the endoplasmic reticulum stress response signaling pathway (AID 1159516; active means well fitted activation curve with a large enough effect in the signal ratio in the repeat runs, not every such curve was filed as active; the % refers to the signal ratio; further: on the % scale 0 is the no-effect control and ±100 the full control effect)
Procedure, shortened: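 For this screen, HeLa cells stably carrying beta-lactamase under the ER stress response element received test compounds, positive controls or DMSO for 5 hr at 37 C; B/G FRET substrate was then added and dual-wavelength emission recorded.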

[6] = qHTS assay to identify small molecule antagonists of the retinoid-related orphan receptor gamma (ROR-gamma) signaling pathway - cell viability counter screen (AID 1159520); further: on the % scale 0 is the no-effect control and ±100 the full control effect; nearly all actives have a fitted effect of over 50% in size
Procedure, shortened: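 Tet-on ROR gamma CHO cells (1,000/well) were plated 4 hr, given compounds in DMSO for 2 hr at 37 C, then induced with 1 uM final doxycycline for 16 hr. Viability was read as ATP by CellTiter-Glo luminescence after 30 min.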

[7] = target: Nuclear receptor ROR-gamma (Homo sapiens) (UniProt P51449); assay: qHTS assay to identify small molecule antagonists of the retinoid-related orphan receptor gamma (ROR-gamma) signaling pathway (AID 1159521; further: top concentration of the series differs between compounds; on the % scale 0 is the no-effect control and ±100 the full control effect; nearly all actives have a fitted effect of over 50% in size)
Procedure, shortened: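 Antagonist read-out: drop in luminescence (ONE-Glo) from an RORE-LUC reporter in CHO cells with doxycycline-inducible ROR-gamma; 2 hr compound pretreatment, 1 uM doxycycline, 16 hr incubation at 37 C.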

[8] = qHTS assay to identify small molecule agonists of the AP-1 signaling pathway - cell viability counter screen (AID 1159525; calls by dose curve; further: nearly all actives have a fitted effect of over 55% in size)
Procedure, shortened: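 Each titration point was normalised to DMSO and tetra n-octyl ammonium bromide controls. The read was Cell Titer Glo luminescence after 30 min at RT, following 5 h compound exposure of ME-180 AP-1-bla cells at 37 °C.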

[9] = qHTS assay to identify small molecule agonists of the AP-1 signaling pathway (AID 1159526; calls by dose curve; further: on the % scale 0 is the no-effect control and ±100 the full control effect)
[10] = target: Retinoic acid receptor RXR-alpha (Homo sapiens) (UniProt P19793); assay: qHTS assay to identify small molecule agonists of the RXR signaling pathway (AID 1159527; calls by dose curve; further: on the % scale 0 is the no-effect control and ±100 the full control effect; nearly all actives have a fitted effect of over 35% in size)
Retinoic acid receptor RXR-alpha (Homo sapiens), sequence (P19793 whole entry, looked up): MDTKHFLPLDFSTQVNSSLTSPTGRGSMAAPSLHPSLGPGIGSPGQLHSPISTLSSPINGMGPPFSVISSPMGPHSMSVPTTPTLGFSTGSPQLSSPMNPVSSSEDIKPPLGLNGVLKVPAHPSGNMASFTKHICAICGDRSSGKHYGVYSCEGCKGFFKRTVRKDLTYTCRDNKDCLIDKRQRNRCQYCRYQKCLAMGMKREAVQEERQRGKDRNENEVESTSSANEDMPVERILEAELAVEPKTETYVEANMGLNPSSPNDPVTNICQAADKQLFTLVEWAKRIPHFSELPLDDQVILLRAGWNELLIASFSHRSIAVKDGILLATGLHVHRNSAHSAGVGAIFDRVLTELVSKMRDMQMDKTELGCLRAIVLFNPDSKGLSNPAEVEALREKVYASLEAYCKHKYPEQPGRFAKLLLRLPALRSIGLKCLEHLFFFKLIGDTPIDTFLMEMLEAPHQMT
Procedure, shortened: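 Agonist-mode beta-lactamase reporter assay: HEK 293T RXR-alpha-UAS-bla cells treated 16 hr at 37 C with compounds, 9-cis retinoic acid as positive control. LiveBLAzer FRET substrate, 405 nm excitation, 460/530 nm emission.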

[11] = qHTS assay to identify small molecule agonists of the RXR signaling pathway - cell viability counter screen (AID 1159529)
Procedure, shortened: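 CellTiter-Glo luminescence gave viability in the wells also read for beta-lactamase. Cells (RXR-alpha-UAS-bla HEK 293T, 2% charcoal-stripped FBS medium) had 5 hr plating, then 16 hr compound exposure at 37 C; tetraoctyl ammonium bromide served as positive control.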

[12] = qHTS assay to identify small molecule antagonists of the retinoid acid receptor (RAR) signaling pathway - cell viability counter screen (AID 1159551); further: on the % scale 0 is the no-effect control and ±100 the full control effect; nearly all actives have a fitted effect of over 35% in size
Procedure, shortened: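 Measured by luminescent ATP detection, viability reflects C3RL4 cells treated 6 h at 37 C with test chemicals in the presence of 1 uM (final) retinol.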

[13] = qHTS assay to identify small molecule antagonists of the retinoic acid receptor (RAR) signaling pathway (AID 1159552)
Procedure, shortened: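 Luminescent RARE reporter read-out in C3RL4 cells: 6 hr co-treatment at 37 C of test compounds with retinol at 1 uM final. Cells plated overnight beforehand; luciferase reagent incubated 30 min at room temperature before reading.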

[14] = qHTS assay to identify small molecule agonists of the retinoic acid receptor (RAR) signaling pathway (AID 1159553); details: C3RL4 RARE luciferase reporter, agonist, 6 h; activation: at 73.3 µM (top of the series); further: on the % scale 0 is the no-effect control and ±100 the full control effect
Procedure, shortened: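 6 hr compound exposure (DMSO vehicle) of overnight-plated C3RL4 RARE-luc cells at 37 C; luminescence quantified after 30 min RT with luciferase reagent.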

[15] = qHTS assay to identify small molecule antagonists of the estrogen related receptor (ERR) signaling pathway from Tox21 library - cell viability counter screen (AID 1224834); further: on the % scale 0 is the no-effect control and ±100 the full control effect; nearly all actives have a fitted effect of over 30% in size
Procedure, shortened: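 Seeded ERR cells were rested 6 h at 37 C/5% CO2 before compounds, positive and negative controls or DMSO were added. Incubation continued for 17.5 h, and viability was then quantified by CellTiter-Fluor fluorescence.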

[16] = target: Luciferin 4-monooxygenase (Photinus pyralis) (UniProt P08659); assay: qHTS assay to identify small molecule inhibitors of firefly luciferase (AID 1224835); further: on the % scale 0 is the no-effect control and ±100 the full control effect; nearly all actives have a fitted effect of over 25% in size
Luciferin 4-monooxygenase (Photinus pyralis), sequence (P08659 whole entry, looked up): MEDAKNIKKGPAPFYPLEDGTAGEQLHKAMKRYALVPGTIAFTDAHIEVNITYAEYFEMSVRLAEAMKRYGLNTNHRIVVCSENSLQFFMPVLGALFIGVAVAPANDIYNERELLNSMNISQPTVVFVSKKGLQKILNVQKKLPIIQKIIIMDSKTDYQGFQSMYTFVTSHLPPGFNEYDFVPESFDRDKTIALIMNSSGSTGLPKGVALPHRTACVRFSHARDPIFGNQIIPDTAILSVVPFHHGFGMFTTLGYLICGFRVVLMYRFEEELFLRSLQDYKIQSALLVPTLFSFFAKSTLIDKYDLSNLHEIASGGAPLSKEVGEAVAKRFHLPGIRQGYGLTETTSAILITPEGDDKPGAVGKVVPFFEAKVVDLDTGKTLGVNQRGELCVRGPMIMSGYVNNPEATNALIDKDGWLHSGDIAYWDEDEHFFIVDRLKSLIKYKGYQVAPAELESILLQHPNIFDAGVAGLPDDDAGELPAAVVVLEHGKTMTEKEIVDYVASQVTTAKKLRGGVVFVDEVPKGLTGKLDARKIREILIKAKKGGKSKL
Procedure, shortened: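 Quantitative HTS format; KM concentrations of both substrates. Purified P. pyralis FLuc activity quantified from luminescence images.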

[17] = qHTS assay to identify small molecule agonists of the constitutive androstane receptor (CAR) signaling pathway - cell viability counter screen (AID 1224836); further: on the % scale 0 is the no-effect control and ±100 the full control effect; nearly all actives have a fitted effect of over 45% in size
Procedure, shortened: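 Cell viability multiplexed with the CAR agonist screen: CellTiter-Fluor fluorescence after 23 hr at 37 C. HepG2-CYP2B6-hCAR cells got compounds at 15 concentrations with PK11195 at 0.75 uM final.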

[18] = target: Nuclear receptor subfamily 1 group I member 3 (Homo sapiens) (UniProt Q14994); assay: qHTS assay to identify small molecule antagonists of the constitutive androstane receptor (CAR) signaling pathway (AID 1224838);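 further: HepG2 cells stably expressing hCAR with CYP2B6 luciferase reporter stimulated by CITCO; on the % scale 0 is the no-effect control and ±100 the full control effect; nearly all actives have a fitted effect of over 40% in size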
Nuclear receptor subfamily 1 group I member 3 (Homo sapiens), sequence (Q14994 whole entry, looked up): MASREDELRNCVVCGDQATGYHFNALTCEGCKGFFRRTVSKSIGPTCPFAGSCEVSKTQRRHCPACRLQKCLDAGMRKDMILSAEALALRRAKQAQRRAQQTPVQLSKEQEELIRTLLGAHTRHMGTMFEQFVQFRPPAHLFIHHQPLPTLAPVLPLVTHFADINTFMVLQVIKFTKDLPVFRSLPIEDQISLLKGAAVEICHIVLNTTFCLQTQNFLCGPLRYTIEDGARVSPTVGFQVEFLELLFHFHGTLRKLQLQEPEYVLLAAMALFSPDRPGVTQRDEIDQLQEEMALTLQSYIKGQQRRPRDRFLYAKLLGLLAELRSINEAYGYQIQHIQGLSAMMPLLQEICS
Procedure, shortened: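 Human hepatoma HepG2 cells expressing hCAR and a CYP2B6 promoter (2.2 kb) luciferase construct; compound titration (15 points) with 50 nM CITCO final, 24 h at 37 C/5% CO2; luminescence via ONE-Glo after 30 min at room temperature.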

[19] = qHTS assay to identify small molecule antagonists of the constitutive androstane receptor (CAR) signaling pathway - cell viability counter screen (AID 1224837); further: on the % scale 0 is the no-effect control and ±100 the full control effect; nearly all actives have a fitted effect of over 45% in size
Procedure, shortened: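 To flag cytotoxic false antagonists, HepG2 hCAR/CYP2B6-2.2kb cells were treated 23 hr with 15-concentration compound series and 50 nM CITCO at 37 C/5% CO2; CellTiter-Fluor fluorescence was the measured end point.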

CCCCCCCCCCCCCCCC(=O)NCCO
inactive: outcome [1] | outcome [2] | outcome [3] | outcome [4] | outcome [5] | outcome [6] | outcome [7] | outcome [8] | outcome [9] | Potency [10] | outcome [11] | outcome [12] | Potency [13] | Potency [14] | Potency [15] | Potency [16] | outcome [17] | Potency [18]

COc1ccc(NS(=O)(=O)c2ccc(N)cc2)nn1
inactive: outcome [1] | outcome [2] | outcome [3] | outcome [4] | outcome [5] | outcome [6] | outcome [7] | outcome [8] | outcome [9] | Potency [10] | outcome [11] | outcome [12] | Potency [13] | Potency [14] | Potency [15] | Potency [16] | outcome [17]

CCCCOC(=O)C(=O)OCCCC
inactive: outcome [1] | outcome [2] | outcome [3] | outcome [4] | outcome [5] | outcome [6] | outcome [7] | outcome [8] | outcome [9] | Potency [10] | outcome [11] | outcome [12] | Potency [13] | Potency [14] | Potency [15] | outcome [17] | Potency [19] | Potency [18]

Nc1ccc(S(=O)(=O)Nc2ccccn2)cc1
inactive: outcome [2] | outcome [3] | outcome [4] | outcome [5] | outcome [6] | outcome [8] | outcome [9] | Potency [10] | outcome [12] | Potency [13] | Potency [14] | Potency [15] | Potency [16] | outcome [17] | Potency [19]

Cc1ccccc1C(=O)N1CC/C(=N\OS(=O)(=O)O)c2ccc(Cl)cc21
inactive: outcome [1] | outcome [2] | outcome [3] | outcome [4] | outcome [5] | outcome [6] | outcome [7] | outcome [8] | outcome [9] | Potency [10] | outcome [12] | Potency [13] | Potency [14] | Potency [16] | outcome [17] | Potency [19]

CC(C)CCC(=O)CCC(C)C
inactive: outcome [1] | outcome [2] | outcome [3] | outcome [4] | outcome [5] | outcome [7] | outcome [8] | outcome [9] | Potency [10] | outcome [11] | outcome [12] | Potency [13] | Potency [14] | Potency [15] | Potency [16] | outcome [17] | Potency [19]

FC(F)(F)/C(=N\OCC1OCCO1)c1ccc(Cl)cc1
inactive: outcome [1] | outcome [2] | outcome [3] | outcome [4] | outcome [5] | outcome [6] | outcome [7] | outcome [8] | outcome [9] | Potency [10] | outcome [12] | Potency [13] | Potency [14] | Potency [16] | outcome [17] | Potency [19] | Potency [18]

O=c1[nH]c(=O)c2[nH]c(=O)[nH]c2[nH]1
inactive: activity change, negative = cytotoxicity [1] -0.867% [at 13.2 µM] | viability change, negative = cytotoxic [2] 18.1% [at 6.95 µM] | activation [3] -0.0901% [at 6.95 µM] | activity, negative = cytotoxic [4] 1.31% [at 6.95 µM] | activation [5] -2.27% [at 6.95 µM] | activity, negative = cytotoxicity [6] -0.126% [at 8.39 µM] | activity change, negative = inhibition [7] 25.7% [at 8.39 µM] | viability change, negative = cytotoxic [8] 10.8% [at 6.97 µM] | activation [9] -0.69% [at 6.97 µM] | activation [10] 3.02% [at 6.98 µM] | activity change, negative = cytotoxicity [12] -0.439% [at 8.39 µM] | activity, negative = inhibition [13] 2.16% [at 8.39 µM] | activation [14] 0.0515% [at 8.36 µM] | viability change, negative = cytotoxic [15] -1.5% [at 8.39 µM] | activity change, negative = inhibition [16] -3.23% [at 10.5 µM] | viability change, negative = cytotoxic [17] -1.86% [at 8.39 µM]
